Source: PubChem BioAssay

What was measured:
[1] = target: Tumor necrosis factor receptor superfamily member 10B (Homo sapiens) (UniProt O14763); test: caspase-8 TRAIL sensitization, hit retest, confirmation, cell-based, NB7+caspase-8, with/without TRAIL, luminescence panel (AID 651596); conditions: NB7 neuroblastoma + caspase-8, TRAIL sensitization, luminescence viability, with TRAIL, mean of runs, at 10 µM, stronger effect = higher value
[2] = as above; conditions: NB7 neuroblastoma + caspase-8, without TRAIL, luminescence viability, without TRAIL, mean of runs, at 10 µM

Sequence of Tumor necrosis factor receptor superfamily member 10B (Homo sapiens) (O14763 whole entry, looked up): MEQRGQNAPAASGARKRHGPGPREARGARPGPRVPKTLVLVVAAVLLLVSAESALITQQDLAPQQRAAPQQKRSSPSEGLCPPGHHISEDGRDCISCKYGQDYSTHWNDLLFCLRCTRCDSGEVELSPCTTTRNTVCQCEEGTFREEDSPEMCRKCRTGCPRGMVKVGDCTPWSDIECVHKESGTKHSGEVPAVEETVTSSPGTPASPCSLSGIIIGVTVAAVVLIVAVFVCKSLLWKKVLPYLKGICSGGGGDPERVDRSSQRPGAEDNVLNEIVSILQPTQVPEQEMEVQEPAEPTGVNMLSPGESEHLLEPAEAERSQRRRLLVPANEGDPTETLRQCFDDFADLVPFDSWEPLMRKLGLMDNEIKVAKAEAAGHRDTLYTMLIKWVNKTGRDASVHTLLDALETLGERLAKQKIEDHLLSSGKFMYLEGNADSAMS

| SMILES | activity [1] | activity [2] |
| --- | --- | --- |
| N#CC1=C(N)N2C(=C(C#N)C1c1cccc(Br)c1)Nc1ccccc12 (stereo not given) | 55.6% | 61.6% |
| N/C(Cc1ccc(Cl)cc1)=N\OC(=O)c1cccc2ccccc12 | 99% | 97.5% |
| O=C(Nc1ccc(NC(=O)C2CC2)cn1)c1ccccc1 | 51.1% | 57% |
| CSc1nc2ccc(NC(=O)c3ccccn3)cc2s1 | 83.2% | 80% |
| O=C(CCl)N(c1ccccc1)C1CCCCC1 | 99.4% | 99.8% |
| Cc1cnc(NC(=O)c2ccc(OCC3CCCO3)cc2)s1 (stereo not given) | 93.3% | 94.7% |
| Cc1ccc(OCC(=O)NC(=S)Nc2ccccn2)c(Br)c1 | 86.3% | 81.9% |
| Cc1cc(C)n(-c2nc(Nc3ccccc3C(F)(F)F)nc(-n3nc(C)cc3C)n2)n1 | 51.8% | 71.9% |
| COc1ccc2oc(-c3ccccc3)cc(=O)c2c1 | 76.1% | 78% |
| Cc1ccc(C2=Nc3ccccc3N=C(C(Cl)Cl)C2)cc1 | 7.3% | 6.45% |
| O=C(NNc1nc(=O)c2cccnc2s1)c1ccccc1O | 45.7% | 43.9% |
| Cc1ccccc1C(=O)N1CCN(c2ccc(NC(=O)c3ccc([N+](=O)[O-])o3)cc2)CC1 | 86% | 99.5% |
| Clc1ccc(-n2ncc3c(N4CCCCCC4)ncnc32)cc1 | 78% | 74.8% |
| CC(=O)c1c(C)[nH]c(C(=O)Nc2ccccn2)c1C | 31.1% | 31.1% |
| CN(C)CC(O)c1ccc(C=Cc2ccc(Cl)cc2)cc1 (stereo not given) | 98.3% | 97.2% |
| COc1cccc(NC(=O)n2ncc3c(C)cccc32)c1 | 67.7% | 64.3% |
| COc1ccc(C(=O)/C=C2\C(=O)Nc3ccc(Br)cc32)cc1 | 49.3% | 77.4% |
| CNC(=O)c1cc(Oc2ccc(NC(=O)Nc3ccc(Cl)c(C(F)(F)F)c3)cc2)ccn1 | 88.9% | 63.2% |
| O=C(Nc1ccccn1)c1onc2c1CCCC2 | 78.8% | 78.2% |
| CC1C(=O)NN=C1C(=O)N/N=C\C(Br)=C\c1ccccc1 (stereo not given) | 80.2% | 73.8% |
| CCOc1ccc(NC(=O)Nc2cccnc2)cc1 | 55.2% | 40.9% |
| CC(C)Oc1ccc(C(=O)NC2=NCCS2)cc1 | 57.7% | 61.8% |
| Cc1nn(-c2ccccc2)c(Cl)c1CN(C(=O)CCl)c1ccc(Cl)cc1 | 99.3% | 99.6% |

| SMILES | activity [1] | activity [2] |
| --- | --- | --- |
| COc1ccc(C2C(O)C(c3c[nH]c4ccccc34)=NN2C(=O)CCl)cc1 (stereo not given) | 99.2% | 99.2% |
| Cc1ccc2nc(-c3ccc(NC(=O)CCN4C(=O)c5ccccc5C4=O)cc3)sc2c1 | 73.7% | 63.9% |
| O=C1c2ccccc2NC(c2ccccc2)N1/N=C/c1ccccc1 (stereo not given) | 52.5% | 40.1% |
| COc1ccc2oc(=Nc3ccccc3)c(-c3nc4ccccc4[nH]3)cc2c1 | 52.8% | 55% |
| O=c1cc(C(Cl)(Cl)Cl)oc2c1ccc1ccccc12 | 62.7% | 65.3% |
| Nc1c(N(CCC2=CCCCC2)C(=O)COc2ccc(F)cc2)c(=O)[nH]c(=O)n1Cc1ccccc1 | 27.3% | 23% |
| CCC(=O)Nc1cc2nn(-c3ccc(OC)cc3)nc2cc1C | 62.5% | 61.8% |
| COc1cccc(/C=C2\Oc3ccc(O)cc3C2=O)c1O | 66.8% | 56.4% |
| O=C(NC(=S)Nc1ccccn1)c1ccc(-c2ccccc2)cc1 | 76.3% | 72.8% |
| O=c1oc2ccccc2cc1-c1csc(Nc2nc3c(F)cccc3s2)n1 | 11.9% | 5.5% |
| NC(c1csc(NC(=O)Nc2cccc(C(F)(F)F)c2)n1)C1CCCCC1 (stereo not given) | 56.4% | 94.9% |
| O=C(CSc1nnc(-c2csc3c2CCCC3)o1)Nc1ccccc1 | 76.4% | 76.5% |
| CC(C)(C)c1ccc(-c2nnc(N)s2)cc1 | 64.7% | 66.7% |
| Cc1ccccc1C(=O)Nc1nnc(SCC(=O)NCc2ccco2)s1 | 61.1% | 58.2% |
| C(=N\Nc1nc2ccccc2[nH]1)/c1ccc2ncccc2c1 | 81% | 85.6% |
| N=c1c2c(n(Cc3ccc(Cl)c(Cl)c3)c3c1CCC3)CCCC2 | 80.6% | 60.1% |
| CCc1nc(N)nc(N)c1-c1ccc(NCCN)c([N+](=O)[O-])c1 | 80.7% | 81.5% |
| CCOC(=O)c1nn(-c2ccc3c(c2)CCN3C(C)=O)cc1O | 47% | 47.6% |
| COc1ccccc1NC(=O)c1nc(S(=O)(=O)Cc2ccccc2)ncc1Cl | 90.7% | 99.2% |
| NC(Cc1ccccc1)c1csc(NC(=O)Nc2ccccc2Oc2ccccc2)n1 (stereo not given) | 61.5% | 78.7% |
| CCc1ccc(-c2cc(C(=O)N/N=C/c3c[nH]c4ccccc34)[nH]n2)cc1 | 41.6% | 52.2% |
| Cc1ccc(OCC(=O)Nc2ccccc2C(N)=O)cc1 | 66.8% | 68.1% |
